# Compounds with a hit are over-represented: about 5.6% of the library has one in this group of screens.
# CtBP-E1A inh: inhibitors of CtBP/E1A interaction. actives 0.49% (n = 340,000). activity change, % (concentration not given with the values). AlphaScreen GST-E1A/His-CtBP binding, 1536-well; active compounds read low; in the data active = activity change below about -65%; inconclusive = mostly about -30% to -63%
#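 GST-E1A and His-tagged CtBP (125 nM each as 5X stock) were preincubated with pin-transferred compound for 2 h at 37 °C in the dark, then glutathione donor and nickel acceptor beads were added for 1 h before AlphaScreen reading.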
# PKM2 activator: increases activity of human pyruvate kinase M2; P14618; purified PKM2, Kinase-Glo ATP luminescence, activation; response scale: 0% is enzyme alone, no compound; Potency, µM (series often up to 57.5 µM), for the others: at the highest dose activation, actives largely listed as activators; actives 0.34% (n = 260,000); note: potency is the fitted concentration of half-maximal effect; nearly all actives have a fitted effect of over 55% in size
# Target sequence (P14618 whole entry, looked up): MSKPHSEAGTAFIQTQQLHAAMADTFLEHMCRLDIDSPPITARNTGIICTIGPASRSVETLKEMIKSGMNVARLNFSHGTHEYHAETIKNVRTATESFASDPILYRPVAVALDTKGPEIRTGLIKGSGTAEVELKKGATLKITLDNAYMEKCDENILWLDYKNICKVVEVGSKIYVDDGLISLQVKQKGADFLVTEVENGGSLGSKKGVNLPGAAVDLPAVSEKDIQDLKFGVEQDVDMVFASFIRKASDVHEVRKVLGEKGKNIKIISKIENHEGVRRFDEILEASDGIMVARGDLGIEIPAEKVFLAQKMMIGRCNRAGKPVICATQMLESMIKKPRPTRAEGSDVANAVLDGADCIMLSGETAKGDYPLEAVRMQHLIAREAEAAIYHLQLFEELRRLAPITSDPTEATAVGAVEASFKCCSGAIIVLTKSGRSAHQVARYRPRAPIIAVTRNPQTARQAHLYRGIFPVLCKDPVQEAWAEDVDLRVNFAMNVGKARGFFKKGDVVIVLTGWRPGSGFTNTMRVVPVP
#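 Purified hPK-M2 (>95%) run at intermediate activity with 0.1 mM ADP and 0.5 mM PEP in 50 mM imidazole pH 7.2, KCl, MgCl2; 1 h room temperature. ATP formed read by Kinase-Glo luminescence; normalized to uninhibited and no-enzyme controls.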
# Six1-Eya2 inh: inhibitors of human Six1/Eya2 interaction; actives 0.56% (n = 360,000); AID 651725; Q15475+O00167; AlphaScreen GST-Six1/His-Eya2 binding, biochemical; active compounds read low; activity change, % (concentration not given with the values); in the data active = activity change below about -65%; inconclusive = mostly about -30% to -63%
#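 GST-Six1 + His-Eya2 (5X stock: 250/500 nM); Tris pH 8.0, 300 mM NaCl, 0.05% BSA, 0.02% Tween 20; GSH donor/Ni acceptor beads; 1 h 37 °C dark; AlphaScreen readout.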
# VP16 counter: inhibits Gal4-VP16 luciferase reporter, ROR gamma counter-screen | Potency, µM (top dose mostly 53.6 µM), inactives show top-dose activity, negative = inhibition, actives largely listed as inhibitors | AID 2546 | Drosophila S2 Gal4-VP16 UAS-luciferase, luminescence, 20 h | actives 3.5% (n = 310,000);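 note: Gal4-VP16 expression switched on by copper sulfate through the metallothionein promoter; potency is the fitted concentration of half-maximal effect; nearly all actives have a fitted effect of over 50% in size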
# RORg inh: blocks mouse ROR gamma transcriptional activity; P51450; Drosophila S2 Gal4-RORgamma UAS-luciferase reporter, 20 h; Potency, µM (top dose mostly 53.6 µM), without a hit: at the top dose activity change, negative = inhibition, hits mostly inhibitors; actives 5.4% (n = 310,000); note: potency is the fitted concentration of half-maximal effect; nearly all actives have a fitted effect of over 60% in size
#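 Luminescence from a UAS-regulated Photinus luciferase reporter in stably transfected Drosophila Schneider cells is measured; decreased signal marks ROR gamma inhibition. Fusion expression is induced by 700 uM copper sulfate for 20 hr.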
# Starred values were filed as active, the others as inactive; ? = inconclusive; . = no result shown; ! = not active in a repeat; [ ] = another dose, or the depositor's remark. Unless noted, calls come from the whole dose curve; as a rule, active = well fitted curve in the direction sought with a large enough effect; inconclusive = small, poorly fitted or top-dose-only effect, or another doubt; inactive = no such curve, though single readings can be large; an effect the other way counts as inactive or inconclusive. % is set by controls: 0 for no effect and ±100 for the full control effect.
SMILES,CtBP-E1A inh,PKM2 activator,Six1-Eya2 inh,VP16 counter,RORg inh
Brc1ccccc1/C=N/Nc1ccccn1,-21.9,-10.1%,2.1,-2.2%,?
CCN(CC(=O)NCc1ccc(Cl)cc1)C(=O)CSCC(=O)Nc1cccc(C)c1,4.0,0.8%,17.4,18.2%,-0.2%
O=C(Cc1ccccc1)Nc1nc2ccccc2[nH]1,6.4,0.2%,-0.1,15.8µM*,12.6µM*
FC(F)(F)c1nc(N2CCCC2)ncc1-c1nnnn1-c1ccc(Cl)cc1,18.3,-7.3%,15.9,15.8µM*,-40.4%
Cc1ccc(-c2noc(C3CCCN(C(=O)c4ccc(F)cc4F)C3)n2)cc1 (stereo not drawn),0.7,1.1%,3.4,?,?
C/C(=N\NC(N)=S)c1ccc(-n2ccnc2)cc1,-3.0,0.1%,-9.4,-8.5%,?
Cc1ccc(OCC(=O)NNC(=S)NC(=O)C(C)(C)C)c(Br)c1,-1.3,6.3%,-2.8,3.6%,11.2µM*
COc1ccc(OC)c(S(=O)(=O)N/N=C\c2ccc3c(c2)OCO3)c1,-1.9,-0.7%,0.6,0.9%,30.7%
COc1ccc(N)c2c1C(=O)c1ccccc1C2=O,?,-23.1%,-11.0,-23.2%,-28.1%
O=C(CN1C(=O)c2ccccc2S1(=O)=O)c1ccc(O)c(O)c1,-11.9,-4.7%,-12.9,-8.7%,-13.0%
c1ccc(-c2ccncc2)nc1,6.7,.,0.4,.,.
O=[N+]([O-])c1ccccc1/C=C/C=N/n1c(-c2ccco2)n[nH]c1=S,-5.1,-13.8%,-3.8,6.3%,8.91µM*
COc1cccc(C(=O)/C=C/Nc2ccc(S(=O)(=O)Nc3cccc(C(C)=O)c3)cc2)c1,-15.6,13.8%,-11.4,10µM*,15.4%
Cc1ccccc1/C=C1\SC(=S)N(/N=C/c2cc([N+](=O)[O-])ccc2O)C1=O,-91.6*,-3.2%,?,?,?
COCCNc1nc(CSc2ccccc2)nc2sc(C)c(C)c12,-0.8,-8.3%,4.9,?,11.2µM*
CSc1ccccc1-c1nnc(NC(=O)Cc2ccccc2)o1,-26.1,.,-4.9,2.51µM*,1µM*
Cc1cc(Br)ccc1SCC(=O)N1CCN(S(=O)(=O)c2ccccc2)CC1,-1.4,4.9%,-11.5,7.08µM*,?
CN(C)c1ccc(C(=C2C=CC(=[N+](C)C)C=C2)c2c(O)c(S(=O)(=O)[O-])cc3cc(S(=O)(=O)O)ccc23)cc1,.,.,.,8.91µM*,8.91µM*
CCc1ccc(NC(=O)CN(N=Nc2nonc2C)c2nonc2C)cc1,-12.2,8.1%,-5.0,?,3.98µM*
COc1ccc(C(=O)NCc2nnc(SCC(=O)N3CCCC3)o2)cc1OC,-8.0,-1.9%,2.0,-3.0%,9.8%
Cn1nccc1C(=O)Nc1sc2c(c1C#N)CCCC2,-8.7,1.6%,2.7,?,?
N/C(=N\c1nc2ccccc2o1)NC(=O)c1ccc(Cl)cc1,0.6,-0.9%,3.6,?,10µM*
O=C(Cc1ccc(NC(=O)C2CCCN(C(=O)C3CC3)C2)cc1)Nc1ccc(C(=O)N2CCOCC2)cc1 (stereo not drawn),-0.5,.,11.8,.,.
Cc1ccc(-c2csc(N/N=C/C=C/c3ccccc3)n2)cc1,1.7,0.9%,-0.7,?,2.82µM*
CN(C)c1ccc(C(=C2C=CC(=[N+](C)C)C=C2)c2ccc(N(C)C)cc2)cc1,.,.,.,1.58µM*!,1.12µM*
SMILES,CtBP-E1A inh,PKM2 activator,Six1-Eya2 inh,VP16 counter,RORg inh
O=S(=O)(Nc1nc2ccccc2nc1NCc1ccco1)c1ccc(Cl)cc1,0.1,9.4%,-7.9,11.2µM*,-37.2%
COc1cc(/C=N/Nc2nn3cnnc3c3ccccc23)ccc1O,-89.5*,-68.4%,-88.7*,-28.4%,-33.6%
O=[N+]([O-])c1ccc(/C=N/Nc2nc(N3CCCCCC3)nc(N3CCCCCC3)n2)o1,-5.5,1.4%,-23.4,?,11.2µM*
CC(=O)N(C)c1ccc(N2CCOCC2)c2c1C(=O)c1ccccc1C2=O,17.2,.,13.8,.,.
Cc1cc2[nH]c(=O)c3ccccc3n2n1,-21.6,-0.9%,-8.8,-1.4%,-19.4%
Cc1ccc2nc(NCc3ccco3)c(C=NCc3ccco3)c(=O)n2c1,-12.8,13.1%,0.9,-6.3%,33.0%
CCC(=O)NC(=S)Nc1ccc(NC(=O)c2ccco2)cc1,3.3,-8.7%,4.0,7.6%,-18.9%
CCCC(C)NC(=O)c1cc(C(=O)OC)cc([N+](=O)[O-])c1 (stereo not drawn),-7.0,4.4%,7.5,4.1%,-1.5%
COc1ccc(C(=O)NCCc2cccc(Cl)c2)cc1OC1CCN(C(C)=O)CC1,-7.6,-2.9%,1.5,24.7%,?
CCOC(=O)SC1=N/C(=C\c2ccc(N(C)C)cc2)C(=O)S1,-16.9,1.3%,-15.5,?,12.6µM*
NNC(=S)Nc1cccc(Cl)c1,1.2,-3.2%,-0.9,?,7.94µM*
CCCC(=O)Nc1sc(C)c(C)c1C#N,0.0,-4.9%,0.0,-4.8%,-5.5%
Cc1ccc(NC(=S)NNC(=O)Cn2nc(C(F)F)cc2C(F)F)cc1,-8.0,0.6%,5.3,-24.6%,2.24µM*
Cc1ccc(C)c(C(=O)c2ccccc2NC(=O)c2ccccn2)c1,5.7,7.9%[11.5 µM],8.4,-9.3%,-12.1%
c1cc2c3c(c1)ccc1cccc(c13)C2,.,.,.,3.1%,7.6%
O=C(O)c1c2c(nc3ccccc13)/C(=C/c1ccc(O)cc1)CC2,.,0.0%,?,12.6µM*,7.94µM*
CCc1c(C)nc2nc(SCc3ccccc3Cl)[nH]n2c1=O,-9.6,.,-2.9,25.1µM*,?
CC(NC(=O)COC(=O)c1ccccc1SCC(=O)N1CCCC1)c1ccccc1 (stereo not drawn),5.0,.,3.5,.,.
CC(Sc1nc(NCc2ccccc2)nc(N(C)C)n1)C(=O)Nc1ccccc1 (stereo not drawn),8.9,21.0%,-9.1,-9.5%,42.4%
O=C(Nc1ccccc1)c1nc[nH]c1C(=O)NCCNC(=O)c1[nH]cnc1C(=O)Nc1ccccc1,-11.2,.,-11.3,.,.
O=[N+]([O-])c1ccccc1/C=N/n1c(-c2cccnc2)n[nH]c1=S,-15.3,-26.1%,5.9,-5.2%,?
Cc1cc(C)c2[nH]c(=O)c(C(c3nnnn3C(C)(C)C)N3CCN(C(=O)c4ccco4)CC3)cc2c1 (stereo not drawn),3.6,11.2µM*,-2.1,-3.3%,13.3%
CN(C)c1ccc(N=Nc2cccc(F)c2)cc1,-67.1*,-6.2%,-78.2*,?,?
Cc1ccc(N2C(=S)N=C(Nc3ccccc3C)C23CCOC(C)(C)C3)cc1 (stereo not drawn),13.5,4.3%,2.3,12.6µM*,4.47µM*
CCOC(=O)Cc1csc(N/N=C/c2cccc([N+](=O)[O-])c2)n1,-7.8,-4.0%,-1.7,-21.7%,?
Cc1ccc2cccc(NC(=S)NC(=O)c3c(Br)cnn3C)c2n1,-2.6,13.1%,-6.7,?,3.98µM*
Cc1ccsc1/C=C/c1ccc2ccccc2n1,67.8,-24.9%,54.4,?,10µM*
